From PubChem BioAssay
“And” between values parts separate entries of the source, which are not always exact repeats. Identical values can stand only once. A number with no mark means an inactive call. The rule behind the calls is not given here.

The compounds below were run against Pantothenate synthetase (Mycobacterium tuberculosis (strain ATCC 25618 / H37Rv)) (UniProt P9WIL5) (assay: Recombinant Mtb pantothenate synthetase (PanC) inhibitors, coupled enzyme, confirmatory (AID 375;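 note: 0% = full reaction with vehicle and 100% = no enzyme background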)). Settings: coupled enzyme assay; at 10 µM, stronger effect = higher value.
Pantothenate synthetase (Mycobacterium tuberculosis (strain ATCC 25618 / H37Rv)), sequence (P9WIL5 whole entry, looked up): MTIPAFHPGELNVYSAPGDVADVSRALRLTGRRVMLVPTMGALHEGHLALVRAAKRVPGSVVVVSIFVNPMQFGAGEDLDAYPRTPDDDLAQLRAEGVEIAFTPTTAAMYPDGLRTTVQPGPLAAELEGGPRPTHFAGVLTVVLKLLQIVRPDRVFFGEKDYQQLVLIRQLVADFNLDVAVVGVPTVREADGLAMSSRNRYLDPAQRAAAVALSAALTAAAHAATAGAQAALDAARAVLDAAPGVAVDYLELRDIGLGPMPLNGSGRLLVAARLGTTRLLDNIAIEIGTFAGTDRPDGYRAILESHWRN

Compared with COc1cc(=O)[nH]c(SCc2c(F)c(F)c(F)c(F)c2F)n1, COc1cc(CN(C)CC(=O)c2[nH]c(C)c(C(C)=O)c2C)ccc1OC(F)F is lower in inhibition: 2% for the first, 0% for the second.

First: O=C1CCCc2nc(N3CCCCC3)sc21
Second: OCCN(CCO)c1nc(N2CCCCC2)c2nc(N(CCO)CCO)nc(N3CCCCC3)c2n1
The inhibition of the first is higher: 5% for the first, 0% for the second.

First: COc1cccc(-c2cc3nc4c(c(N5CCC6(CC5)OCCO6)n3n2)CCCC4)c1
Second: COc1ccc2nc(N3CCC(C)CC3)c(C#N)cc2c1
The inhibition of the first is lower: 0% for the first, 7% for the second.

Going from Cc1nnc(SCCn2c(N3CCC(Cc4ccccc4)CC3)nc3c2c(=O)[nH]c(=O)n3C)s1 to Cn1c(C(=O)NCCCN2CCCCCC2)cc2c(=O)n(C)c3ccccc3c21, the inhibition falls from 2% to 0%.

Going from CCCC(=O)Nc1c2c(nn1-c1ccc(OC)cc1)CS(=O)C2 (stereo not given) to COc1ccc(-c2noc(CCC(=O)Nc3nc4ccccc4s3)n2)cc1, the inhibition falls from 1% to 0%.

Compared with Cc1ccc(C)c(S(=O)(=O)NCc2cccnc2)c1, Cc1cccc(NCc2ccccc2O)c1 is lower in inhibition: 7% for the first, 3% for the second.

Compared with Cc1ccc(CCNC(=O)C2CCCN(S(=O)(=O)c3cnc[nH]3)C2)cc1 (stereo not given), O=C(NCc1ccco1)c1cccc(S(=O)(=O)N2CCCCC2)c1 is lower in inhibition: 2% for the first, 0% for the second.

COc1ccc(N2CCN(C(=O)c3c(-c4ccccc4)noc3C)CC2)cc1 and O=C(Cn1ncc2c1-c1ccccc1OC2)N1CCN(c2ccccn2)CC1 are the same in inhibition: 0% for the first, 0% for the second.

Cc1cc(NC(=O)c2ccc(Cl)cc2)no1 and COc1cccc(C(=O)Nc2ccc(NC(C)=O)cn2)c1 are the same in inhibition: 0% for the first, 0% for the second.

COc1ccc2c(c1OC)C(=O)OC2CC(=O)c1ccc(O)cc1 (stereo not given) and COC(=O)c1ccc(C(=O)OC)c(NC(=O)Nc2ccc3c(c2)OCO3)c1 are the same in inhibition: 0% for the first, 0% for the second.

First: COC(=O)CNc1nc(C2CC2)nc2c1nnn2Cc1ccccc1Cl
Second: CC(C)COc1nc2ccccc2nc1C(C#N)C(=O)NC1CCCCC1 (stereo not given)
The inhibition of the first is higher: 6% for the first, 0% for the second.

Going from Cc1ccc2cc(CN(CC(C)C)C(=O)C3CCCO3)c(=O)[nH]c2c1 (stereo not given) to Cc1ccc2c(c1)c1c3n2CC(=C2C(=O)OC(C)(C)OC2=O)NC3CCC1 (stereo not given), the inhibition rises from 0% to 6%.

First: CC(C(=O)c1ccccc1)n1cnc2ccccc2c1=O (stereo not given)
Second: N#CC(C(=O)NCCc1ccccc1)c1nc2ccccc2nc1N1CCOCC1 (stereo not given)
The inhibition of the first is higher: 9% for the first, 0% for the second.

Cc1ccc(CNC(=O)COC(=O)c2c(C)noc2C)cc1 and CCN(CC)CCN1C(=O)C(=O)/C(=C(/O)c2c(C)[nH]c(C(=O)OC)c2C)C1c1ccco1 (stereo not given) are the same in inhibition: 0% for the first, 0% for the second.

Cc1cc(C)n(S(=O)(=O)c2cc(C(=O)O)c(Cl)cc2Cl)n1 and Cc1cc(-c2ccccc2)c2c3c(cn2n1)c(=O)n(C)c(=O)n3C are the same in inhibition: 0% for the first, 0% for the second.

CCS(=O)(=O)c1ccc(S(=O)(=O)CC)s1 and O=C(O)c1ccc(S(=O)(=O)Cc2ccccc2)cc1 are the same in inhibition: 0% for the first, 0% for the second.

Going from Cc1c(C(=O)OC(C)C)[nH]c2c1C(=O)CCC2 to Cc1nc2ccc(NC(=O)N3CCSCC3)cc2s1, the inhibition rises from 0% to 1%.

First: CC(C)CC(c1nnnn1C(C)(C)C)N1CCN(C2CCCC2)CC1 (stereo not given)
Second: O=C(CNCC1CCCO1)Nc1ccccc1-n1cccc1 (stereo not given)
The inhibition of the first is lower: 0% for the first, 2% for the second.

Compared with Cc1cccn2c(=O)c3cc(C#N)c(=NC(=O)c4ccncc4)n(Cc4ccco4)c3nc12, CC(=O)C1=C(O)C(=O)N(Cc2ccco2)C1c1ccc2c(c1)OCO2 (stereo not given) is higher in inhibition: 0% for the first, 3% for the second.

In the case of CNC[C@H](O)c1cccc(O)c1, the inhibition is reported as 0%.

CN(C)C(=O)Oc1cccc([N+](C)(C)C)c1 was tested, and the inhibition was 9% and 0%.
